# High-throughput results: PubChem BioAssay, National Center for Advancing Translational Sciences (NCATS)
# BAZ2B inh: qHTS Assay for Inhibitors of BAZ2B. AlphaScreen BAZ2B-H3K14Ac peptide displacement. AID 504333, 2011. Potency, µM (highest dose often 114 µM), for the others: top-dose activity change, negative = inhibition, usual class: inhibitors. Bromodomain adjacent to zinc finger domain protein 2B (Homo sapiens), Q9UIF8. 360,000 compounds, 4.4% hits; note: % is set by controls: 0 for no effect and ±100 for the full control effect; nearly all actives have a fitted effect of over 60% in size
#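 BAZ2B (50 nM) with biotin-H3(5-23)K14Ac peptide (50 nM) in PBS pH 7.4, 0.01% Tween-20, preformed 30 min, then compound 30 min at room temperature; top concentration 110uM. AlphaScreen streptavidin donor/nickel chelate acceptor beads (10 ug/mL final), 20 min dark, signal read.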
# JMJD2A Tudor inh: qHTS Assay for Inhibitors of JMJD2A-Tudor Domain; Potency, µM (highest dose often 114 µM), for inactives: at the top dose activity change, negative = inhibition, usual class: inhibitors; 390,000 compounds, 4.4% hits; AID 504339, 2011; AlphaScreen JMJD2A-Tudor / H3K4me3 peptide binding; Lysine-specific demethylase 4A (Homo sapiens), O75164; note: % is set by controls: 0 for no effect and ±100 for the full control effect; nearly all actives have a fitted effect of over 50% in size
# PLK1 PBD inh: qHTS for Inhibitors of PLK1-PDB (polo-like kinase 1 - polo-box domain): Primary Screen | Serine/threonine-protein kinase PLK1 (Homo sapiens), P53350 | Potency, µM, for inactives: max response, negative = inhibition, usual class: inhibitors | 360,000 compounds, 2.8% hits | Plk1 PBD binding of FITC phosphopeptide, fluorescence polarization; note: series mostly up to about 57 µM; % is set by controls: 0 for no effect and ±100 for the full control effect; nearly all actives have a fitted effect of over 65% in size
# Target sequence (P53350 whole entry, looked up, the tested form may be a part): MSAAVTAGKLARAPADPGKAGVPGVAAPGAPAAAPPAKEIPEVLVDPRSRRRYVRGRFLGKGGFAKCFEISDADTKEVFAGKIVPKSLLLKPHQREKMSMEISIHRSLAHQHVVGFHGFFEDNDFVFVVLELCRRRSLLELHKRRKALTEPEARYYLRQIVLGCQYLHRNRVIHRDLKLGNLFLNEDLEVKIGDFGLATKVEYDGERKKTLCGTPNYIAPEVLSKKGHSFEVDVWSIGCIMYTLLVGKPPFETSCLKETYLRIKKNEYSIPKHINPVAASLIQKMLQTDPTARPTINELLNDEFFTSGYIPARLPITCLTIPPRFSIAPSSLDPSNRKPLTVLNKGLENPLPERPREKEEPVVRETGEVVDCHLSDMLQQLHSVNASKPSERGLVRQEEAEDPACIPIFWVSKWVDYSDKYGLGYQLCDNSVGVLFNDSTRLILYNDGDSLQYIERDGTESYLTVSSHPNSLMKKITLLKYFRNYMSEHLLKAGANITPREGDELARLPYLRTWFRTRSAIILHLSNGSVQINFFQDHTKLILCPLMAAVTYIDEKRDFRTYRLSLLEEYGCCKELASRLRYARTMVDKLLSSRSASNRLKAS
# HP1b binding inh: HTS for Inhibitors of HP1-beta Chromodomain Interactions with Methylated Histone Tails; Chromobox protein homolog 1 (Homo sapiens), P83916; AID 540317, 2011; 390,000 compounds, 0.56% hits; Potency, µM (series often up to 114 µM), for the others: at the top dose activity change, negative = inhibition, hits mostly inhibitors; AlphaScreen HP1-beta / biotin-H3K9me3 peptide binding; note: nearly all actives have a fitted effect of over 70% in size
#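 AlphaScreen: HP1-beta (50 nM) preformed 30 min with biotin-H3(1-18)K9me3 peptide (50 nM) in PBS pH 7.4, 0.01% Tween-20. Compound added for 30 min at RT, then streptavidin donor/nickel chelate acceptor beads (10 ug/mL) for 30 min.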
# ALOX12 inh: Primary qHTS assay for inhibitors of human arachidonate 12S-lipoxygenase (ALOX12): Round 2; Potency, µM (titrated, usually from 108 µM), for inactives: top-dose activity change, negative = inhibition, hits mostly inhibitors; AID 1671190, 2021; Polyunsaturated fatty acid lipoxygenase ALOX12 (Homo sapiens), P18054; purified 12hLO, xylenol orange hydroperoxide absorbance; 580,000 compounds, 1.1% hits; note: % is set by controls: 0 for no effect and ±100 for the full control effect
#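 Purified human 12hLO (150 nM final) in 25 mM Hepes, 0.01% Triton X-100, pH 7.0 was preincubated 15 min at room temperature with compound. Then 40 uM arachidonic acid was added, 30 min. Hydroperoxide was read by Fe-XO absorbance ratio 573/405 nm.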
# G9a block: qHTS Assay for Inhibitors of Histone Lysine Methyltransferase G9a | G9a H3K9 monomethylation, AlphaScreen, 2 h | Potency, µM (doses to about 102 µM), for inactives: at the top dose activity, negative = inhibition, hits mostly inhibitors | Histone-lysine N-methyltransferase EHMT2 (Homo sapiens), Q96KQ7 | 350,000 compounds, 8.8% hits; note: % is set by controls: 0 for no effect and ±100 for the full control effect; nearly all actives have a fitted effect of over 75% in size
#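 Enzyme 20 nM + cpd, 15 min RT; add b-H3K9 pep 500 nM / SAM 20 uM; 2 h RT; anti-H3K9me1 Ab 0.5 ug/mL + SA donor / anti-rabbit acceptor beads 20 ug/mL each, 10 min; AlphaScreen read.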
# Starred values were filed as active, the others as inactive; ? = inconclusive; · = no result shown; [ ] = dose if it differs, or a comment. Only some compounds are listed: those with a hit (about 9% of all), similar ones and a draw of the others. Calls come from the whole dose curve; as a rule, active = well fitted curve in the direction sought with a large enough effect; inconclusive = small, poorly fitted or top-dose-only effect, or another doubt; inactive = no such curve, though single readings can be large; an effect the other way counts as inactive or inconclusive. Potency is the fitted concentration of half-maximal effect.
SMILES,BAZ2B inh,JMJD2A Tudor inh,PLK1 PBD inh,HP1b binding inh,ALOX12 inh,G9a block
CCOc1cc(/C=C2/SC(=S)N(Cc3ccccc3)C2=O)ccc1O,22µM*,50µM*,13%,?,?,45µM*
C=CCN(C(=O)Cc1cccs1)c1nc(-c2ccc(S(C)(=O)=O)cc2)cs1,-17%,-30%,-2%,-4%,-5%,71µM*
COc1ccc(C(=O)/C=C/c2ccc(O)cc2)c(O)c1C/C=C(\C)CCC=C(C)C,·,28µM*,1%,-19%,?,·
Cc1cccc(NC(=S)NCC2CCCO2)c1 (centres undefined),-2%,-5%[11.4 µM],-27%,42%,1%,50µM*
Nc1c(C(=O)O)cnc2c(-c3ccc(Cl)cc3)cnn12,28µM*,28µM*,?,-4%,?,?
CCOc1ccccc1NC(=O)COC(=O)CN1C(=O)NC(C)(C)C1=O,·,-10%,-9%,12%,18%,·
Oc1ccc2[nH]cnc2c1CN1CCCCC1,11%,4%,2%,24%,272%,5.6µM*
Cc1c(NC(=S)NC(=O)c2ccc(-c3ccc(Cl)cc3)o2)cccc1C(=O)O,-27%,-22%,?,9%,28µM*,45µM*
COc1ccc(-c2noc(N3CCC(C(=O)Nc4cc(OC)c(OC)c(OC)c4)CC3)n2)cc1,-1%,-4%,-6%,80%,3%,-2%
COc1ccc(-c2ccc(CN3C(C)C(=O)N(Cc4cn(Cc5ccco5)nn4)CCS3(=O)=O)cc2)cc1 (centres undefined),·,·,-3%,·,?,·
CCOc1ccc(-c2cc(C(=O)O)c3cc(C)cc(C)c3n2)cc1,·,·,·,·,-8%,·
Oc1c(/C=N/c2ncn[nH]2)ccc2ccccc12,-3%,?,-18%,28%,-4%,2.2µM*
CCc1nn(-c2ccccc2)c(=S)c2ccccc12,?,?,-18%,-23%[57 µM],-16%,14µM*
CC1(c2ccccc2)N(Cc2ccccc2F)C(=O)OC12CCN(Cc1cccc(C#N)c1)CC2 (centres undefined),·,·,·,·,13%,·
CC(C)C[C@H]1COCCS(=O)(=O)N1Cc1cccc(F)c1,·,0%,4%,37%,5%,·
Cc1ccc(C2C(C(=O)c3ccco3)=C(O)C(=O)N2c2nnc(C)s2)cc1 (centres undefined),-33%,79µM*,-4%,17%,?,·
Cc1ccc(/C=C/C(=O)NCc2cccs2)cc1,32%,?,-2%,21%,-9%,6%
CC(C)c1ccccc1NC(=O)CCc1nc2ccccc2s1,-13%,-20%,?,17%,-32%,20µM*
Oc1ccc(C=Nc2ccccc2-c2nc3ccccc3[nH]2)c(O)c1,8%,-20%,-5%,28%,-20%,75%[59 µM]
CC(CC(=O)Nc1nnc(C(C)(C)C)s1)c1ccccc1 (centres undefined),-5%,-17%,?,9%,-9%,25µM*
C/C=C/c1ccc(OC(C)[C@@H](O)c2ccc(O)c(OC)c2)c(OC)c1 (some centres undefined),·,·,·,·,8%,·
CC(C)CC1(C)CNC(=O)NC1,·,1%,3%,29%,-17%,·
CCCC(=O)N(c1ccc2oc(C)c(C(C)=O)c2c1)S(=O)(=O)c1ccc(C(=O)O)cc1,-2%,-14%,-10%,-3%,-27%,35µM*
O=C(CSc1nc(NS(=O)(=O)c2ccccc2)cc(=O)[nH]1)Nc1cccc(C(F)(F)F)c1,?,9%,-3%,13%,-13%,?
